# Target: RBMY1E
# Assay: pooled miR-30 sensor sort-seq; sequence = guide strand
# Settings: shRNA
# Note: reference of the scale not given here.
row,Sequence,sensor-assay potency score (higher = more potent)
1,TTGAGCTACCACATGCTTCACG,-0.607
2,AACTTGAGCTACCACATGCTTC,-1.03
3,TAACTTGAGCTACCACATGCTT,-1.09

# Target: RBP1
# Assay: as above
# Settings: shRNA
row,Sequence,sensor-assay potency score (higher = more potent)
1,TTGTCATGCACTTGCGGTCATC,-1.49
2,TACTCCTCGAAATTCTCGTTGA,-0.0394
3,TCGTTGACCAACATCTTCCAGT,-0.239
4,ATTCTCGTTGACCAACATCTTC,-0.954
5,TTGACCAACATCTTCCAGTACC,-0.856
6,TTCTCGTTGACCAACATCTTCC,-0.467
7,ACTGTTGTCATGCACTTGCGGT,-1.01
8,TTCCTAAAAGTGCTCAGCGTGC,-1.04
9,AAGTCCATGATGTAGTTCCTAA,-0.968
10,TTGCTTGCAGACCACACCTTCC,-0.849
11,TTCTGCACACACTGGAGCTTGT,-0.8
12,TTCCACTCTCATCTCTAGGTGC,-0.438

# Target: RCSD1
# Assay: as above
# Settings: shRNA
row,Sequence,sensor-assay potency score (higher = more potent)
1,TAGCCTTTTCCATCTCTGCTTC,-0.0691
2,TAACTGATATTTGAGAACCGTA,-1.05
3,TTGAAAAGTTGTCTCTAGGGTT,-0.0262
4,TTTGATACAATTTAGGGTCTTC,0.305
5,TAGAACATTAAAAAGGAACTTT,0.0564
6,TTAAAAAGGAACTTTACCCAAG,-0.456
7,TATCTCTTCTAGTCCAGTGTTT,-0.522
8,TTCCTTAGCACCGTTCTGCTGA,0.0396
9,TACAACTGTTGCTGCTACCTGC,0.0449
10,TTTGAGAACCGTAAACACTTTA,-0.421
11,TTGTTGTTGAACCAAGTCCATC,-1.65
12,TTGAGAACCGTAAACACTTTAG,-0.662

# Target: RDH5
# Assay: as above
# Settings: shRNA
row,Sequence,sensor-assay potency score (higher = more potent)
1,TTTCAGGTACTTGGTGAGGAAG,-1.78
2,ATCAGTGATATCCAACAGGGTG,-0.912
3,TGTGTTCACATTCAGCACCCGC,-1.07
4,TGCATTTTCAGGTACTTGGTGA,0.187
5,TTCCTTAACGTGCATCTCCACC,-0.947
6,TCAGTGATATCCAACAGGGTGG,-0.32
7,AAAATGAGCTACATCCCGCCTC,-0.19
8,TAGGTCCGGGTCACAGATCAGG,-1.62
9,TTTCTCCAGACTCTCCAGGTTG,-1.05
10,ATGAGCTACATCCCGCCTCAGG,-1.65
11,TTAACGTGCATCTCCACCCACT,-0.757
12,TCGGAAGCCTCTCTGGTCCAGC,-1.15

# Source: the OligoGym collection
